# Test results reported in PubChem BioAssay (NCI).
# The panel holds about 83,000 compounds, 20% with a hit somewhere; the sample as a whole holds those more often.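 Percent growth is the endpoint: 0 to 100 indicates growth inhibition (40 means 60% inhibition), 0 means no net growth, and negative values indicate cell death.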 Calls of active or inactive are those of the source.
# Test system: SK-OV-3 ovarian
# Test: NCI-60 one-dose screen, 48 h (100 = growth as untreated, 0 = no growth, -100 = all killed)
# Conditions: 10 µM unless noted
# Method: Growth inhibition of the SK-OV-3 human tumor cell line is measured as a screen for anti-cancer activity. Cells are grown in 96 well plates and exposed to the test compound for 48 hours. Compounds are tested at a single concentration, which is 10^-5 M for most compounds. The reported endpoint is percent growth (GI% or GIPRCNT), where numbers from 0 - 100% represent growth inhibition, and numbers from -100% - 0 represent cell death. For example, a value of 40 represents 60% growth inhibition. A value of 0 means no net growth occurred over the course of the experiment. A value of -40 indicates 40% of cells at the beginning of the experiment died by the end of the experiment. A value of -100 means all cells are dead at the end of the experiment.
# NCI-60 Human Tumor Cell Lines Screen was performed using the standard one-dose NCI protocol, which is described in more detail at https://dtp.cancer.gov/discovery_development/nci-60/default.htm.
# Compounds with GIPRCNT values below 10 were considered active. Activity score was based on GIPRCNT using the following formula: […]
# Score is 0 for GIPRCNT values of 100 or above, 50 for GIPRCNT values of 0, and 100 for GIPRCNT values of -100.
row,SMILES,growth
1,CC(=O)Oc1csc(N(C(C)=O)c2cc(C(=O)O)cc(C(=O)O)c2)n1,111% (inactive)
2,CCN1CCN(CC(=O)N2c3cccc4cccc(c34)N(C(=O)CN3CCN(CC)CC3)C2c2cn(-c3ccccc3)nc2-c2cccc([N+](=O)[O-])c2)CC1,115% (inactive)
3,Cn1c(=O)cc(NC(=O)CN2CCN(c3cc4c(cc3F)c(=O)c(C(=O)O)cn4C3CC3)CC2)[nH]c1=O,112% (inactive)
4,O=C(/C=C/c1ccccc1)c1cccc(O)c1,104% (inactive)
5,Nc1cccc(-c2nc3sccn3c2-c2ccnc(NCCNS(=O)(=O)c3ccc(C(F)(F)F)cc3)n2)c1,53.5% (inactive)
6,CN(C[C@H]1Cc2c(cccc2N2CCN(c3ncccn3)CC2)CN1)[C@H]1CCCc2cccnc21,39.5% (inactive)
7,O=C1/C(=C/c2ccc(Cl)cc2)CN(Cc2cn(CCNc3ccnc4cc(Cl)ccc34)nn2)C/C1=C\c1ccc(Cl)cc1,-95.5% (active)
8,Cc1c(C(=N)C(C#N)C#N)c(=N)oc2c1ccc1ccccc12,104% (inactive)
9,O=C1CS/C(=N\Nc2cc(=O)[nH]c3ccccc23)N1c1ccccc1,107% (inactive)
10,Cc1ccc(N2CCN(C(C)C(N)=O)CC2)cc1 (stereo not given),114% (inactive)
11,CCN(CC)CCC(CNc1ccnc2cc(Cl)ccc12)c1ccccc1 (stereo not given),85.6% (inactive)
12,c1cc2[nH]ncc2cc1-c1nc2ccc3[nH]ncc3c2c2c1CCC2,5.23% (active)
13,COc1cc2c(c(OC)c1OC)-c1ccc(N)c(=O)cc1[C@@H](NC(C)=O)CC2,23.9% (inactive)
14,C=C1CCC2C3(C)COC(c4c(OC)cccc4OC)OC3CCC2(C)C1C/C=C1/C(=O)OCC1O (stereo not given),71.6% (inactive)
15,Clc1ccccc1-c1nc2ccccc2[nH]1,103% (inactive)
16,O=C1C2(c3ccccc3)C(c3ccccc3)=C(c3ccccc3)C1(c1ccccc1)C1CC=CC12 (stereo not given),96.3% (inactive)
17,O=C(Nc1cccc(-n2cc(-c3ccncc3)c(-c3ccc(Cl)c(O)c3)n2)c1)Nc1ccc(Cl)c(C(F)(F)F)c1,7.47% (active)
18,Nc1nnc(-c2ccc3ccccc3c2O)o1,105% (inactive)
19,CC(C)C1=CC2=C(C=O)C[C@@H]3[C@](C)(CCC[C@@]3(C)C(=O)OCC#CCN3CCCC3)[C@H]2CC1,81.8% (inactive)
20,Cc1ccc2ccccc2c1C[n+]1ccccc1,100% (inactive)

row,SMILES,growth
1,Nc1ncnc2c1c(-c1ccc(Oc3ccccc3)cc1)nn2C[C@@H]1SSC[C@@H]1O,3.68% (active)
2,O=C(Nc1cccc(-n2cc(-c3ccncc3)c(-c3ccc(Cl)c(O)c3)n2)c1)Nc1cc(C(F)(F)F)cc(C(F)(F)F)c1,-24.3% (active)
3,O=C(/C=C/c1c[nH]c2ccccc12)c1ccc(O)c(CN2CCN(c3ccc(F)cc3)CC2)c1,101% (inactive)
4,COc1ccc(-c2cn(-c3cccc(C(=O)/C=C/c4cc(OC)c(OC)c(OC)c4)c3)c(=O)[nH]2)cc1OC,82.7% (inactive)
5,O=[N+]([O-])c1ccc(C(c2ccccc2)c2ccccc2)cc1,102% (inactive)
6,CCn1c2ccccc2c2cc(NC(=O)Nc3ccc([N+](=O)[O-])cc3C)ccc21,74.9% (inactive)
7,O=[N+]([O-])c1ccc(Sc2ncccn2)c([N+](=O)[O-])c1,95.2% (inactive)
8,COc1ccc(C(=O)c2cc(OC)c3c(c2)OCO3)cc1O,8.88% (active)
9,COc1ccc(-c2nc(/C=N/Nc3cc(C)nc4ccc(Cl)cc34)c(C)o2)cc1,92.5% (inactive)
10,CN(C)CCCN(c1nc(C(Cl)(Cl)Cl)ns1)c1nc(C(Cl)(Cl)Cl)ns1,86.6% (inactive)
11,O=C(C1=Cc2cc3ccccc3n2Cc2cnnn21)c1ccccc1,67.8% (inactive)
12,O=S1(=O)CCC(N(/N=C/c2ccco2)c2ccccc2)C1 (stereo not given),110% (inactive)
13,CN(CCCCN(C[C@H]1Cc2ncccc2CN1)[C@H]1CCCc2cccnc21)C1CCC(F)(F)CC1,90.6% (inactive)
14,CCN1CCN(c2nc(NNC(=O)c3ccccc3)nc(N3CCN(C(c4ccccc4)c4ccccc4)CC3)n2)CC1,89.7% (inactive)
15,C=C(C)[C@@H]1CC[C@]2(C(=O)O)CC[C@]3(C)[C@H](CC[C@@H]4[C@@]5(C)C[C@@H](CC#Cc6ccc(C(F)(F)F)cc6)[C@H](O)C(C)(C)[C@@H]5CC[C@]43C)[C@@H]12,36.2% (inactive)
16,O=C(O)COc1ccc(-c2cssc2=S)cc1,108% (inactive)
17,COc1cc(Nc2ncccc2C(=O)NCc2cn(Cc3cccc(Oc4ccccc4)c3)nn2)cc(OC)c1,41.9% (inactive)
18,Nc1ccc(C(=O)CSc2nc3ccccc3[nH]2)cc1,105% (inactive)
19,COc1cc(C2C3=C(COC3=O)Nc3cc4c(cc32)CCC4)cc2c1OCO2 (stereo not given),17.4% (inactive)
20,COc1ccc(C(=O)N2NC(=O)/C(=C/c3ccc(Br)cc3)N=C2c2ccccc2)cc1,85.3% (inactive)
